The target of assay [1] is Ubiquitin carboxyl-terminal hydrolase 1 (Homo sapiens) (UniProt O94782). Briefly: Inhibitors of USP1/UAF1: Pilot qHTS (AID 504865). Also: nearly all actives have a fitted effect of over 35% in size. Also: potency is read from the fitted curve at half-maximal effect. The method in brief: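 Deubiquitinase activity followed as kinetic rhodamine fluorescence release from 150 nM Ub-Rho. 1 nM USP1/UAF1 with compound, after 15 min room-temperature preincubation, in HEPES pH 7.8 buffer containing TCEP, EDTA, BSA and Tween-20.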
Sequence of Ubiquitin carboxyl-terminal hydrolase 1 (Homo sapiens) (O94782 whole entry, looked up): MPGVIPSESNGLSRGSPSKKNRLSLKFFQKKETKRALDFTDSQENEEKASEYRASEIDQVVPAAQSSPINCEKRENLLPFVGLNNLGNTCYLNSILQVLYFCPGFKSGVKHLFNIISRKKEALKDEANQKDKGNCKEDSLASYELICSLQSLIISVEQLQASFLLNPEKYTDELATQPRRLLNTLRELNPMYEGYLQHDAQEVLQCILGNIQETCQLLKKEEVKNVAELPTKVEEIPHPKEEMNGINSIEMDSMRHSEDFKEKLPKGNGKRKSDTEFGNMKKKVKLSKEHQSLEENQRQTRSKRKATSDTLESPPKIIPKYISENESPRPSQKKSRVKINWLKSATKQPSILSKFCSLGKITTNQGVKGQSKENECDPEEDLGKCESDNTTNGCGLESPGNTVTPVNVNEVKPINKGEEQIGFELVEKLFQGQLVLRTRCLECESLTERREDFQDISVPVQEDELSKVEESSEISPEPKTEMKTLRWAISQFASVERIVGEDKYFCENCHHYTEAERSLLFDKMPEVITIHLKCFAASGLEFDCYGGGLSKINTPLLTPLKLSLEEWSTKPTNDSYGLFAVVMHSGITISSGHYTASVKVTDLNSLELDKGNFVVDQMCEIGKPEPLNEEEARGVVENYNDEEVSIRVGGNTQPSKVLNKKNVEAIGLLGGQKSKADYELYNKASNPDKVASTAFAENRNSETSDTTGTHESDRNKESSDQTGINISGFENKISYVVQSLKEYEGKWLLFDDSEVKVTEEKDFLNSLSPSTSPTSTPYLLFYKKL
(qHTS replaces the single test concentration by a dilution series.)

A short description of assay [2]: S16 Schwann cell PMP22 intronic element firefly luciferase assay (AID 624032). Also: nearly all actives have a fitted effect of over 30% in size. Also: potency is read from the fitted curve at half-maximal effect. The method, boiled down: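 Rat S16 Schwann cells stably carrying a PMP22 intronic element-driven Fluc reporter were seeded overnight, then exposed to compounds for 24 h at 37 °C. Luminescence was normalized to PTC124 (positive control) and DMSO (0% activity).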
A further assay relates to DFO2036. The assay can be described thus: qHTS profiling for inhibitors of Plasmodium falciparum proliferation (AID 504749). Also: nearly all actives have a fitted effect of over 60% in size. Also: potency is read from the fitted curve at half-maximal effect. Particulars: P. falciparum in erythrocytes, SYBR Green DNA, 72 h; series mostly up to 28.7 µM. The method in brief: (§1)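 Quantitative HTS: compounds pinned into medium, infected erythrocytes added (0.3% parasitemia, 2.5% hematocrit), 72 h culture at 37 C under 5% CO2. Saponin/Triton lysis with SYBR Green I, overnight RT, then fluorescence read.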

The next assay deals with ICS. The description is as above. Particulars: P. falciparum in erythrocytes, SYBR Green DNA, 72 h; series mostly up to 28.7 µM. The method, boiled down:
as §1

A further assay deals with DIV14. Described as above. Particulars: P. falciparum in erythrocytes, SYBR Green DNA, 72 h; series mostly up to 28.7 µM. The method in brief:
as §1

The subject of the next assay is W2. The description is as above. Particulars: P. falciparum in erythrocytes, SYBR Green DNA, 72 h; series mostly up to 28.7 µM. The method in brief: as §1
Assay [3] has as its target Cytochrome P450 3A4 (Homo sapiens) (UniProt P08684). Briefly: qHTS Assay for Inhibitors and Substrates of Cytochrome P450 3A4 (AID 884). Also: nearly all actives have a fitted effect of over 50% in size. The method, boiled down: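 Luminescent readout of luciferin produced by CYP3A4 (20 nM) dealkylation of Luciferin-PPXE, 25 uM (its KM). NADPH-driven reaction ran 60 min at RT after 10 min compound preincubation; data scaled to 57 uM ketoconazole as 100% inhibition.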

Assay [4] can be described thus: Confirmation and Secondary Assay for Modulators of Hemoglobin Beta Chain Splicing at IVS2 654 locus (AID 910). The method, boiled down:
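HeLa cells stably carrying EGFP interrupted by mutant beta-globin IVS2-654 intron (CMV-driven) were treated with compound for 2 days at 37C; corrected splicing was scored as total peak GFP intensity per well (488 nm excitation, 500-520 nm emission).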

The nature of assay [5]: Confirmation and Secondary Assay for Modulators of Hemoglobin Beta Chain Splicing at IVS2 705 locus (AID 930).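 Also: HeLa cells stably expressing the EGFP-705 splicing reporter; GFP fluorescence per well restored by corrected splicing of the IVS2-705 intron in EGFP.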 The method in brief: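 Read-out: total peak GFP fluorescence per well (488 nm excitation, 500-520 nm emission) by laser-scanning cytometry. Cells: HeLa EGFP-705 splicing reporter, 2 days compound exposure in Optimem/2% FCS.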
Assay [6] has as its target Cytochrome P450 3A4 (Homo sapiens) (UniProt P08684). The assay can be described thus: qHTS Assay for Activators of Cytochrome P450 3A4 (AID 885). Also: nearly all actives have a fitted effect of over 65% in size. The method in brief:
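Human CYP3A4 dealkylates Luciferin-PPXE to luciferin, which luciferase detection converts to light. Substrate was at its KM (25uM), buffer 200mM KPO4, reaction 60 min at RT.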

Inconclusive results are not listed. Active and inactive are the calls of the source. Calls follow the shape of the dose curve; as a rule, active = well fitted curve in the direction sought with a large enough effect; inconclusive = small, poorly fitted or top-dose-only effect, or another doubt; inactive = no such curve, though single readings can be large; an effect the other way counts as inactive or inconclusive.

Sequence of Cytochrome P450 3A4 (Homo sapiens) (P08684 whole entry, looked up): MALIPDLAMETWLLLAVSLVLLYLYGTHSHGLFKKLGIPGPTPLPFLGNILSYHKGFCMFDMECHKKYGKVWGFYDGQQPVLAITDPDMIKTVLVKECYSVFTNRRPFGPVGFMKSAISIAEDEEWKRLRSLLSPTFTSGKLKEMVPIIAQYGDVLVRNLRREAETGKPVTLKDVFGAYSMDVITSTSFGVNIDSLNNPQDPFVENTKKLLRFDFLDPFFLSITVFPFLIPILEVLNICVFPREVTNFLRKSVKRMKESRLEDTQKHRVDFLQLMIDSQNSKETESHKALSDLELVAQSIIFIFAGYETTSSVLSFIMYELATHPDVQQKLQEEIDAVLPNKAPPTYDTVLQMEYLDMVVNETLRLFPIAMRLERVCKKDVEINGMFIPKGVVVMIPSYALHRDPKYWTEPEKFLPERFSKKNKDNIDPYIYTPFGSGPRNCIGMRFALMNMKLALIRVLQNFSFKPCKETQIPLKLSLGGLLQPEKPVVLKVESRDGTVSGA

As to `CCN(CC)C(=O)[C@@]1(c2ccccc2)C[C@@H]1CN`, the Potency result (in [1]; in [2]; with DFO2036; in the assay on ICS) was “inactive” throughout.

For `CC(=O)O[C@]1(C(C)=O)CCC2C3CCC4=CC(=O)CCC4(C)C3(F)C(O)CC21C` (stereo not given in full), the Potency result (in assay [1]; in [2]; with DFO2036; in the assay on DIV14) was “inactive” each time.

Turning to `C=C(CC[C@@H](C)[C@H]1CCC2[C@]1(C)CC[C@]13C[C@@]14CCC(OC(=O)/C=C/c1ccc(O)c(OC)c1)C(C)(C)[C@@H]4CC[C@@]23C)C(C)C` (stereo not given in full), the Potency entry (in [1]; in assay [2]; with DFO2036; in the assay with DIV14; in the assay on ICS; in the assay with W2) was “inactive” throughout.

For `C[N+]12CCCC[C@@H]1CCC(=C(c1cccs1)c1cccs1)C2` (stereo not given in full), in [1], the Potency entry is “inactive”. Moreover, the results for the Potency in the assay on DFO2036, with DIV14 and with W2 were 10 µM (active), 6.75 µM (active) and 13.5 µM (active), respectively.

On to `Cc1c(C)c2c(c(C)c1O)CCC(C)(CCCC(C)CCCC(C)CCCC(C)C)O2` (stereo not given), for which the Potency entry (in [3]; in assay [4]; in assay [5]; in assay [2]; in the assay on DIV14; with W2) was “inactive” in each case.

Consider `Nc1nc2[nH]cc(CCc3ccc(C(=O)NC(CCC(=O)O)C(=O)O)cc3)c2c(=O)[nH]1` (stereo not given), for which the Potency entry in [2] is “inactive”. Also, the Potency with DFO2036 is 0.0631 µM (active); in the assay with ICS, 10 µM (active); in the assay with W2 it was 0.0757 µM (active).

As to `C#C[C@]1(O)CC[C@H]2[C@H]3[C@H](CC[C@@]21C)C1=C(CC(=O)CC1)C[C@@H]3C`, the Potency entry in the assay on DFO2036 and with DIV14 was “inactive” in each case.

With `N#C/C(=C1/SCC(c2ccccc2Cl)S1)n1ccnc1` (stereo not given), the Potency result (in [1]; in the assay with W2) was “inactive” each time. Besides, the Potency in assay [2] is 11.4 µM (active).

For `CC(C)C(=O)OCC(=O)[C@@]12OC(C3CCCCC3)O[C@@H]1CC1C3CCC4=CC(=O)C=C[C@]4(C)C3[C@@H](O)C[C@@]12C` (stereo not given in full), the values for the Potency in the assay on DIV14, in the assay on ICS and with W2 were 1.51 µM (active), 0.794 µM (active) and 0.239 µM (active), respectively.

For the molecule `COC(=O)C1C2CC3c4[nH]c5cc(OC)ccc5c4CCN3CC2CC(OC)C1OC` (stereo not given), the Potency entry (in [1]; in [2]; with DFO2036; in the assay on ICS) was “inactive” each time.

In the case of `C=C1C(n2cnc3c(=O)[nH]c(N)nc32)C[C@H](O)[C@H]1CO` (stereo not given in full), the Potency entry (in assay [1]; in assay [2]; with DFO2036) was “inactive” each time.

As for `CNC1=CN(O)C(c2ccccc2)=c2cc(Cl)ccc2=N1`, the Potency entry in assay [1] is “inactive”. Further, the Potency was 3.16 µM (active) with DFO2036, 1.51 µM (active) in the assay on DIV14, 3.98 µM (active) with ICS and 1.2 µM (active) in the assay with W2.

Regarding `CC1CCC(O)C/C1=C\C=C1/CCCC2(C)C1CCC2C(C)/C=C/C(C)C(C)C` (stereo not given), the Potency result (in assay [2]; with DFO2036) was “inactive” each time. Further, the Potency in the assay with ICS is 11.2 µM (active).

For `Clc1ccc(CS[C@@H](Cn2ccnc2)c2ccc(Cl)cc2Cl)cc1`, in assay [2], the Potency result is “inactive”. Further, the Potency is 3.16 µM (active) in the assay with DFO2036, 5.1 µM (active) in the assay on DIV14, 0.891 µM (active) in the assay with ICS and 1.02 µM (active) in the assay with W2.

For the molecule `CCCSS/C(CCO)=C(/C)N(C=O)Cc1cnc(C)nc1N`, the Potency entry (in [1]; in the assay on DIV14; in the assay with W2) was “inactive” in each case. Further, in assay [2], the Potency was 10.2 µM (active).

Take `Cc1cc2nc3c(=O)[nH]c(=O)nc-3n(CC(O)C(O)C(O)COP(=O)(O)O)c2cc1C` (stereo not given): in assay [1], the Potency is 31.6 µM (active). Further, the Potency entry with DFO2036 and in the assay on ICS was “inactive” in each case.

For the molecule `CCC(=O)O[C@]1(C(=O)CCl)[C@@H](C)CC2C3C[C@H](F)C4=CC(=O)C=CC4(C)[C@@]3(F)C(O)CC21C` (stereo not given in full), the Potency in the assay with DFO2036 was 11.2 µM (active); in the assay with DIV14, 4.26 µM (active); in the assay on ICS, 2.82 µM (active); in the assay on W2 it was 6.01 µM (active).

In the case of `COc1cc(/C=C2\CCC/C(=C\c3ccc(O)c(OC)c3)C2=O)ccc1O`, the Potency with DFO2036 was 11.2 µM (active); with DIV14, 6.75 µM (active); with ICS it was 3.16 µM (active); in the assay on W2 it was 9.53 µM (active).

Consider `CC(C)CCCC(C)C1CC(=O)C2=C3CCC4CC(O)CCC4(C)C3CCC21C` (stereo not given), for which the Potency entry in the assay with DFO2036 and in the assay on DIV14 was “inactive” each time. Also, the Potency in the assay with W2 is 7.57 µM (active).

As to `C[C@@H]1CC2C3CCC4=CC(=O)C=C[C@]4(C)[C@@]3(F)[C@@H](O)C[C@]2(C)[C@@]1(O)C(=O)COC(=O)c1cccc(S(=O)(=O)O)c1` (stereo not given in full), the Potency entry (in [1]; in assay [2]; in the assay with DIV14; in the assay on ICS; in the assay with W2) was “inactive” throughout.

For the molecule `C[C@]12CC[C@@H]3c4ccc(O)cc4C[C@@H](CCCCCCCCCS(=O)CCCC(F)(F)C(F)(F)F)C3[C@@H]1CC[C@@H]2O` (stereo not given in full), the Potency is 11.2 µM (active) with DFO2036, 3.01 µM (active) with DIV14, 2 µM (active) with ICS and 6.75 µM (active) in the assay with W2.

Regarding `CC1CN(c2c(F)c(N)c3c(=O)c(C(=O)O)cn(C4CC4)c3c2F)CC(C)N1` (stereo not given), the Potency entry (in assay [1]; in assay [2]; in the assay with DFO2036; in the assay with DIV14; in the assay with ICS; in the assay on W2) was “inactive” in each case.

Turning to `CC(CN1CC(=O)NC(=O)C1)N1CC(=O)NC(=O)C1` (stereo not given), the Potency entry (in assay [1]; in the assay on DIV14; in the assay with ICS; in the assay with W2) was “inactive” in each case. The Potency in assay [2] was 18.1 µM (active).

As for `C=C1/C(=C\C=C2/CCC[C@]3(C)[C@@H]([C@H](C)/C=C/[C@@H](O)C4CC4)CC[C@@H]23)C[C@@H](O)C[C@@H]1O`, in assay [2], the Potency is 10.2 µM (active). Also, the Potency result in the assay on DFO2036 and in the assay on DIV14 was “inactive” in each case.

`CC1(C)SC2[C@@H](N=CN3CCCCCC3)C(=O)N2[C@H]1C(=O)O` (stereo not given in full): the Potency entry (in assay [1]; in [2]; in the assay on DFO2036) was “inactive” in each case.

As to `CC1(C)O[C@@H]2C[C@H]3[C@@H]4CCC5=CC(=O)C=C[C@]5(C)[C@H]4C(O)C[C@]3(C)[C@]2(C(=O)CO)O1` (stereo not given in full), the Potency entry (in [1]; in assay [2]; in the assay on DFO2036; in the assay with DIV14) was “inactive” each time.

As to `CC(C)(C)NC[C@H](O)CSc1nc(-c2ccc(C(N)=O)s2)cs1`, the Potency result (in assay [1]; in assay [2]; in the assay on W2) was “inactive” each time.

In the case of `C[C@]12C=CC(=O)N[C@@H]1CC[C@@H]1C2CC[C@]2(C)C(C(=O)Nc3cc(C(F)(F)F)ccc3C(F)(F)F)CC[C@@H]12` (stereo not given in full), the Potency result in the assay on DFO2036 is “inactive”. The Potency is 3.16 µM (active) in the assay with ICS and 1.51 µM (active) with W2.

With `CC(=O)CC(c1ccccc1)C1C(=O)Oc2ccccc2C1=O` (stereo not given), the Potency result (in assay [1]; in assay [2]; with DFO2036; in the assay on DIV14; with ICS; in the assay on W2) was “inactive” throughout.

Turning to `COc1ccc(S(=O)(=O)N2c3ccc(Cl)cc3[C@](O)(c3ccccc3Cl)[C@@H]2C(=O)N2CCC[C@H]2C(N)=O)cc1OC`, the Potency entry (in assay [6]; in assay [1]; in the assay with DFO2036) was “inactive” each time. Also, the Potency with ICS is 10 µM (active).

Take `CC1=C(c2ccc(NN=C(C#N)C#N)cc2)NNC(=O)C1`: the Potency entry (in assay [2]; with DFO2036; in the assay on DIV14; in the assay with ICS; with W2) was “inactive” in each case.

The record behind these values is PubChem BioAssay (NCATS).
